Assay results from ChEMBL document CHEMBL4513216, “Probing the Open Global Health Chemical Diversity Library for Multistage-Active Starting Points for Next-Generation Antimalarials” (ACS Infect Dis, 2020).
The whole screen tested about 69,000 compounds, of which about 8,600 (12%) showed an effect of 50% or more. The entries come from a sample that favours strong results as a whole.

Test system: Plasmodium berghei
Assay: Screen against P. berghei liver stage (PbLuc), transformed with Luciferase, at 10uM
Format: functional, HepG2
Details: tested at 10 uM

Structure (SMILES) | INHIBITION [%]
Cn1cccc1C(=O)NC1(C(=O)NCC2CC2)CCCC1 | 8.38
COc1ccc(C2(NC(=O)C3CC(=O)N(C)C3)CCCC2)cc1 (stereo not given) | 26
Cc1cc(CN2C[C@@H]3CN(C(=O)c4ccco4)CCO[C@@H]3C2)no1 | 12
CC(C)NC(=O)c1cccc(Oc2ccc3nncn3n2)c1 | 2.84
COCc1cc(N2CCN(c3ccc(Cl)cn3)CC2)n2nccc2n1 | 54.5
CS(=O)(=O)c1ccc(C(=O)NCCNc2ncccn2)cc1 | -5.07
CC(C)COC(C)C(=O)NCc1ccc(Cn2ccnc2)cc1 (stereo not given) | 58.3
Cc1cc(C)n(CCN2CCN(C(=O)c3ccc(Br)o3)CC2)n1 | -13.3
CC(C)c1ocnc1C(=O)NC(c1nnc2n1CCNCC2)C(C)C (stereo not given) | 65.5
CCC(=O)NCC1(O)CCC(C(C)(C)C)CC1 (stereo not given) | -5.92
Cn1nc(Cn2ccnc2)c2c1CN(c1nccs1)C2 | 3.88
Cc1ccc(NC2CCN(C(=O)c3nccc4ccccc34)CC2)nn1 | -45.9
CN(C)Cc1csc(-c2nccn2Cc2ccsc2)c1 | 66.1
CNc1cc(-c2cc(OC)c(OC)c(OC)c2)ncn1 | 27.8
O=C(NC1CC1)[C@@H]1CCO[C@@H]2CCN(CC3CCC3)C[C@H]21 | 61.1
O=C(c1cnccn1)N1C[C@@H]2CCN(c3cccnc3)C[C@@H]2C1 | 41.6
CC(=O)N[C@@H]1CN(C(=O)c2cccc(C(F)(F)F)c2)C[C@H]1O | -4.1
CC(CN1CCCCCC1)NCc1cc(-c2ccco2)on1 (stereo not given) | 59.5
CC(C)c1nnc2n1CCN(C(=O)c1cn(-c3ccccc3)nn1)C2 | 21.1
CCN(CC)C(CNCc1ccc(O)cc1)c1ccco1 (stereo not given) | 77.8
Cn1cc(CN(Cc2ccccc2)Cc2ccccn2)cn1 | 1.62
Cc1cc(C(=O)NCCN2CCCCCC2)nn1C(C)(C)C | 76.6
COCc1cccc(S(=O)(=O)N2CCSCC2)c1 | 40
CCN(C)C[C@@H]1CN(Cc2cccc(Cl)c2)C[C@@H]1CO | 43.3

Structure (SMILES) | INHIBITION [%]
c1ccc(CN2CCC3(CC2)CC(Oc2cccnc2)C3)nc1 | 31.2
Cc1cc(NC(=O)C2CN(Cc3ccccc3)CCO2)ccn1 (stereo not given) | 96.2
NC(=O)c1cnc2n1CCN(C(=O)c1ccc(-c3cc[nH]n3)cc1)C2 | 11.7
CCSc1ncc(CN2C[C@@H]3CC[C@H]2CN(C2CCOCC2)C3)cn1 | 48.5
CC(=O)NCC(=O)N1CCC(c2cncc(Oc3cccnc3)n2)CC1 | 9.93
CN1CCN(c2ccc3ccc(C(=O)N4CCCCO4)cn23)CC1 | -12.4
c1ncn(CC2CCCN(Cc3nnc(C4CC4)o3)C2)n1 (stereo not given) | -0.74
Cc1ccc(-c2ncc(C(=O)N3CCCC(CCN)C3)c(O)n2)cc1 (stereo not given) | 53.8
O=C(N[C@@H]1CCN(Cc2cccc3nonc23)C[C@H]1O)c1cccnc1 | 12.9
Cc1ccc2c(c1)C(=O)NCC1(CCN(C(=O)c3ccnn3C)CC1)O2 | 8.72
N#Cc1nccnc1NC1CCN(c2ccccc2OC(F)F)C1 (stereo not given) | 36.5
CN(C)c1ncccc1CN1CCOC(C(=O)Nc2ccccc2)C1 (stereo not given) | 37.6
CNC(=O)[C@H]1C[C@@H]2CN(Cc3cccnc3OC)C[C@@H]2N1C(C)C | 33.4
CNc1nc(CNC(=O)Nc2cccc(C)c2Cl)cs1 | -25.15
Fc1ccccc1Cc1noc(CN2CCC(C3CCCCC3)C2)n1 (stereo not given) | 49.9
CC(C)N(CC(C)(C)O)C(=O)NC1CC1 | 23.5
CC(C)C[C@H](NC(=O)N1CCC(Cc2ccccc2)CC1)C(=O)O | 43.4
O=C([C@H]1CCCO1)N1CC[C@H](O)[C@@H]1Cc1cccnc1 | 39.4
CC(CNCc1ccc(F)cc1)Oc1ccccn1 (stereo not given) | 13.8
CC(=O)N(Cc1noc(C2CC2)n1)C1CCN(Cc2ccccc2)C1 (stereo not given) | -6.44
CNC(=O)[C@H]1C[C@@H]2CN(C(=O)c3cccnc3)C[C@@H]2N1S(C)(=O)=O | 10.5
CCOc1cccc(CNC(=O)CN2CCC3(CCOC3)C2)c1 (stereo not given) | 61.9
O=C(N1CCOCC1)[C@@]12CCO[C@@H]1CCN(C1CCCC1)C2 | 8.67
Cc1cc(Cl)ccc1-n1ncc(C(=O)N(C)CCc2ccccn2)c1N | 29.3

Structure (SMILES) | INHIBITION [%]
COc1ccc(C(C)NC(=O)C2CCN(S(C)(=O)=O)CC2)cc1C (stereo not given) | 68.1
CN1CCOC(CNCC(=O)NCCCc2ccccc2)C1 (stereo not given) | -17.8
c1cn(Cc2ccc(N3CCCN(C4CCCC4)CC3)nc2)cn1 | 13.5
CN(Cc1ccsc1)C(=O)Nc1ccc(N2CCCC2)nc1 | 15.3
CC(C)(C)CN1CCCC2(CCN(C(=O)c3ccc(O)nc3)C2)C1 (stereo not given) | 43.1
CC(c1nc(C2CC2)no1)N1CCN(c2ccc(C#N)cn2)CC1 (stereo not given) | 55.3
O=C(CSCC1CC1)N1CCc2[nH]nc(COc3ccccc3)c2C1 | 11.9
CN(C)C(=O)C1CCN(c2cncc(-n3cccn3)n2)CC1 | 41.4
CC(C)c1nccn1C1CCCN(C(=O)C2=NN(C)C(=O)CC2)C1 (stereo not given) | 14.4
OC1(CN2CCOC(Cn3cccn3)C2)CCCCC1 (stereo not given) | -37.7
CCc1noc(CN(C)Cc2cc(Br)ccc2OC)n1 | 30.9
CS(=O)(=O)N1Cc2ccnn2CC(C(=O)NCc2cccnc2)C1 (stereo not given) | 77.4
CC1CCN(S(=O)(=O)N2CCC(Oc3cnccn3)CC2)CC1 | 19.6
CCOc1ncccc1CNC(=O)Nc1cc(C)nn1C | -19.6
CCn1cc(CNc2ccc(F)c(F)c2)cn1 | -8
Cc1ccc(S(=O)(=O)N(C)Cc2cnccn2)cc1N(C)C | 26
O=C(O)c1c(-c2ccncc2)ncc2c1CCN(C1CCOC1)C2 (stereo not given) | -12.4
O=C(NC(Cc1ccsc1)c1nccs1)C1CC1 (stereo not given) | 12.3
CCCn1cnnc1CN(C)C(=O)C1CCCN(C2CCN(C)CC2)C1 (stereo not given) | -21.3
CC(C)CN1CCS(=O)(=O)[C@@H]2CCN(S(=O)(=O)CC(C)C)CC[C@@H]21 | 2.41
CCOc1ccccc1C(N)CC(C)C (stereo not given) | 30.9
Cn1cc(CN2CCc3nc4ccccc4c(=O)n3CC2)cn1 | -10.2
